Compound activity (PubChem BioAssay)
In the library only some 7.5% were active in any assay of this set; here they are far more common.
KinaseGlo FLuc – counter-screen: inhibitors of Kinase-Glo firefly luciferase; Q27757; Kinase-Glo luciferase, ATP luminescence, 8 min; Potency, µM (highest dose often 38.3 µM), for the others: top-dose activity change, negative = inhibition, hits mostly inhibitors; actives 0.28% (n = 200,000); AID 1379; note: % is set by controls: 0 for no effect and ±100 for the full control effect; nearly all actives have a fitted effect of over 60% in size
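Luminescence was the read-out, taken after 8-minute incubation at ambient temperature. Luciferase turned over luciferin with 10 uM ATP in imidazole pH 7.2 buffer containing KCl, MgCl2, Tween 20 and BSA.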
NPC1 promoter act – activates the NPC1 promoter | actives 2.4% (n = 320,000) | Potency, µM (top dose mostly 9.22 µM), for the others: at the top dose activation, actives largely listed as activators | Huh7 NPC1 promoter luciferase reporter, 24 h; note: % of control where 0% means no effect; nearly all actives have a fitted effect of over 60% in size
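Stably transfected Huh7 (NPC1 promoter→luciferase), 1500 cells/well in Opti-MEM + 10% FBS, 2 h settle, then compound 24 h at 37 °C. Luminescence after 10 min with Amplite reagent.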
SMN2 splice enh – increases expression of the SMN2 splice variant; AID 1458; actives 2.8% (n = 210,000); HEK293 SMN2-luciferase splicing reporter, luminescence, 30-36 h; Potency, µM (top dose mostly 46.1 µM), for the others: at the highest dose activity change, positive = activation, most hits filed as activators; note: % of control where 0% means no effect; nearly all actives have a fitted effect of over 55% in size
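HEK293 cells carry an SMN2 minigene-luciferase reporter in which exon 7 inclusion puts luciferase in frame. Cells were seeded at 2000 cells/well, attached for 10-12 hours, then exposed to compounds for 30-36 hours at 37C before ONE-Glo luminescence.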
ELG1 genotox – genotoxicity induction in ELG1-luciferase HEK293T cells; Potency, µM (top dose mostly 46 µM), for inactives: at the top dose activity change, positive = activation, usual class: activators; actives 1.3% (n = 330,000); HEK293T ELG1-luciferase reporter, luminescence, 16 h; AID 504466; note: % of control where 0% means no effect; nearly all actives have a fitted effect of over 60% in size
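Reporter readout depends on ELG1 protein level, which increases with genetic stress. After 16 hr compound exposure at 37 °C, luciferase activity was quantified using ONE-Glo.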
FLuc counter – inhibits or activates purified firefly luciferase, miR-21 counter-screen; P08659; purified FLuc, Km substrates, luminescence inhibition; Potency, µM (titrated, usually from 57.5 µM), inactives show at the top dose activity change, negative = inhibition, usual class: inhibitors; actives 6.9% (n = 360,000);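 note: plate controls were vehicle for no effect and reference inhibitor for full effect; nearly all actives have a fitted effect of over 55% in size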
Target sequence (P08659 whole entry, looked up): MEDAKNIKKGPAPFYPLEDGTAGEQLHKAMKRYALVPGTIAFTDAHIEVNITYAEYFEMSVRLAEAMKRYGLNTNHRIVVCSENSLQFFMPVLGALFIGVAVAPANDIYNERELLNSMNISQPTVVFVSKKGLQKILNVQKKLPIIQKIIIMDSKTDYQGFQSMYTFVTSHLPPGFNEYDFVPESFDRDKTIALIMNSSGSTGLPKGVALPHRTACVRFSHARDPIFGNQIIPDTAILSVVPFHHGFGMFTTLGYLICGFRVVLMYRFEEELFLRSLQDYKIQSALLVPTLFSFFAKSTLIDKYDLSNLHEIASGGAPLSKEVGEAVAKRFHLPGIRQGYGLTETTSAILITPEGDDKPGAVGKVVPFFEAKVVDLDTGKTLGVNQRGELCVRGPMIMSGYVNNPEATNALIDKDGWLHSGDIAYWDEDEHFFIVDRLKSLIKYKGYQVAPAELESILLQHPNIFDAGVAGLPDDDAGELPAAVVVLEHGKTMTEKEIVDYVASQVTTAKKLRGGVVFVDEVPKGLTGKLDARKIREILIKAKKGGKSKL
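Biochemical qHTS of compounds, final roughly 60 µM downward over six points, against 10 nM purified firefly luciferase using Km concentrations of substrates (10 uM D-luciferin, 10 uM ATP) in Tris acetate pH 7.5 buffer; luminescence output.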
Rab9 prom act – activates the Rab9 promoter; Huh7 Rab9 promoter-luciferase reporter, luminescence, 24 h; Potency, µM (highest dose often 9.22 µM), for the others: top-dose activation, negative = inhibition, usual class: activators; actives 2.8% (n = 320,000); note: % of control where 0% means no effect; nearly all actives have a fitted effect of over 60% in size
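Steps: seed 1500 Huh7 Rab9-luc cells per well, rest 2 h at 37 °C; add compound in DMSO; incubate 24 h; add luciferase reagent, 10 min ambient; read luminescence.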
The depositor's hits bear a star; u = inconclusive; x = no result shown; [ ] = remark or other dose. Calls come from the whole dose curve; as a rule, active = well fitted curve in the direction sought with a large enough effect; inconclusive = small, poorly fitted or top-dose-only effect, or another doubt; inactive = no such curve, though single readings can be large; an effect the other way counts as inactive or inconclusive. Potency is the fitted concentration of half-maximal effect.

SMILES | KinaseGlo FLuc | NPC1 promoter act | SMN2 splice enh | ELG1 genotox | FLuc counter | Rab9 prom act
COCCCn1c(=O)c2ccccc2n2c(=S)[nH]nc12 | x | 0% | x | 0% | -2% | 3%
CSc1nsc2nc(=O)c(/C=C3\C(C)=Nc4ccc(C)cc43)c(N)n12 | 4% | -12% | -47% | -23% | 13µM* | -10%
N/C(=N\OC(=O)c1cc(Cl)ccc1Cl)c1ccccn1 | -13% | u | 5µM* | u | 1.5µM* | 5µM*
COCCNC(=S)N/N=C(\C)c1ccccc1O | 3% | 25% | 29% | 5% | 17µM* | 0%
COc1ccc(/C=C2\SC(=S)N(CC(=O)NC3C=CS(=O)(=O)C3)C2=O)cc1 (centres undefined) | x | 3% | x | 2% | 1.9µM* | 1%
O=c1c2ccccc2nc(-c2ccco2)n1-c1nc2ccccc2s1 | 2% | 7% | -14% | 6% | 15µM* | 5%
CCOc1ccccc1-c1nnc(CS(=O)(=O)c2ccccc2)o1 | x | u | x | 0% | -1% | 7%
O=C(Nc1ccc2c(c1)OCO2)c1cc(-c2ccc(O)cc2)on1 | x | 3.5µM* | x | u | u | u
COc1ccc(CC/C(C)=N\NC(N)=O)cc1 | 0% | 0% | 1% | 3% | 0% | -3%
Cn1cccc1C(=O)OCc1cc(-c2ccco2)on1 | x | 3.5µM* | x | u | 24µM* | 3.2µM*
COc1ccc(-c2csc(-c3[nH]cnc3N)n2)cc1 | -6% | -5% | u | u | u | -1%
CC(C)c1ccc(NC(=O)c2ccccc2NC(=O)C2CC=CCC2C(=O)O)cc1 (centres undefined) | x | 15% | x | u | 27µM* | 15%
CCOc1ccc(OCCC(=O)OCC(=O)Nc2ccc3c(c2)OCO3)cc1 | x | -1% | x | 3% | 24µM* | 1%
COc1ccccc1CNC(=O)C(=O)NCC1OCCN1C(=O)c1cccs1 (centres undefined) | 0% | -4% | 10% | 2% | -1% | 0%
CC(=O)Nc1cccc(NC(=O)COc2ccccc2C)c1 | x | 13% | x | 1% | 15µM* | 12%
CC(=Nc1ccccc1)C1=C(O)COC1=O | 7% | -3% | -11% | 3% | 0% | -3%
O=C(OCC(=O)c1c[nH]c2ccccc12)c1ccc(Br)o1 | -5% | 4% | x | 6% | 17µM* | 11%
O=C(c1ccncc1)N1CCC2(CCCN(Cc3nccs3)C2)CC1 | 0% | x | -9% | x | x | x
Cc1cccc(C)c1N1CCN(C(=O)Cn2cncn2)CC1 | -2% | -2% | 7% | 0% | -2% | -3%
Clc1ccc(OCCCn2ccnc2)c(Br)c1 | 0% | -5% | -11% | 0% | 19µM* | -7%
Cc1cccc(-c2nc(=S)c3c(o2)CCCC3)c1 | -11% | 1.4µM* | 11µM* | u | 3.4µM* | 1.4µM*
CNc1oc(-c2ccc(Cl)cc2)nc1C#N | -7% | u | 13% | u | 11µM* | u
CN(C)C(=O)c1cn(-c2ccccc2)nc1-c1cc2ccccc2o1 | 1% | -1% | -9% | -1% | 24µM* | -4%
Cc1ccc(-c2nc(SCC(=O)N(C)c3c(N)n(Cc4ccccc4)c(=O)[nH]c3=O)n[nH]2)cc1 | x | 1% | x | 5% | -18% | 3%
Cc1cccc(NC(=O)C(=O)NCC2CCCO2)c1 (centres undefined) | -9% | 2.5µM* | x | u | 21µM* | 0.71µM*
SMILES | KinaseGlo FLuc | NPC1 promoter act | SMN2 splice enh | ELG1 genotox | FLuc counter | Rab9 prom act
CCNC(=O)CCCN1C(=O)CCn2nc(-c3cccn3C)cc21 | x | x | x | x | -4% | x
COc1cc(/C=C/C(=O)c2ccc3c(c2)OCCO3)cc(Br)c1OCC(=O)N(C)C | x | -21% | x | -35% | 12µM* | -22%
Cc1ccc(NC(=O)Nc2c(Cl)cccc2Cl)cn1 | x | -1% | x | 4% | -10% | -1%[1.84 µM]
Clc1cccc(-n2ncc3c(NC4CCCCC4)ncnc32)c1 | x | x | x | x | 4.8µM* | x
N#C/C(=C\c1ccccc1O)C(=O)Nc1ccccn1 | x | -6% | x | 5% | 4.8µM* | 20%
Cc1cn2c(=O)cc(COC(=O)c3ccc(NC(=O)COc4ccccc4C)cc3)nc2s1 | x | x | x | x | 4% | x
N#CC(C#N)=c1ccc2c(c1)NC1(CCCCC1)N=2 | 13µM* | 25% | -85% | -3% | u | 29%
COCCNC(=O)C(=O)Nc1ccc2nc3n(c(=O)c2c1)CCCCC3 | x | x | 2% | x | 5% | x
Cc1ccc(NC(=S)NNC(=O)c2cccc([N+](=O)[O-])c2)cc1Cl | x | 1% | x | -6% | 19µM* | -2%
O=C(/C=C/c1cccc(O)c1)c1ccc(N2CCOCC2)cc1 | x | u | x | 12% | 1.2µM* | u
COc1ccc2nc(NC(=O)CCn3cccc3)sc2c1 | -9% | u | -10% | 0% | -7% | -8%
CCCCNc1nnc(SCC(=O)c2c[nH]c3ccccc23)s1 | -2% | 0% | u | 0% | -2% | -5%
O=C(Nc1ccc2c(c1)OCO2)NC1CCN(Cc2ccccc2)CC1 | -2% | 12% | u | u | 17µM* | 2%
CCN(C(=O)CSc1ncc2c(n1)-c1cc(Cl)ccc1N(Cc1ccccc1)S2(=O)=O)c1cccc(C)c1 | x | x | x | x | -2% | x
O=S(=O)(c1ccc(Cl)cc1)c1nc(-c2ccco2)oc1SCc1ccc(F)cc1 | x | x | -49% | x | -9% | x
COc1ccc(CC(=O)Nc2ccc(N3CCOCC3)cc2)cc1OC | x | -2% | x | -9% | 6% | -5%
CC(C)(C)c1ccc(C(=O)NCc2ccc(Cl)cc2)cc1 | -1% | 24% | -7% | -1% | -3% | 18%
Cc1nn(C)cc1/C=N/NC(=O)c1ccc2c(c1)OCO2 | -9% | 0% | -16% | 13% | 17µM* | -41%
COc1ccc(C(=O)Nc2ccc3c(c2)OCCO3)cc1[N+](=O)[O-] | 2% | 18% | 22% | 14% | 11µM* | u
O=C(NCc1ccccc1)c1ccc2c(c1)sc1nc(-c3ccc(F)cc3)cn12 | x | x | x | x | 1% | x
O=C(c1cc(-c2ccccc2O)on1)N1CCOCC1 | x | u | x | 13µM* | 12µM* | u
CCOC(=O)c1c(C)[nH]c(C2=NNC(=NC3CC3)SC2)c1C | -17% | u | -79% | 0.58µM* | 0.6µM* | u
CCCn1c(=O)n(-c2ccccc2)c(=O)c2sc3ccccc3c21 | x | x | -18% | x | -2% | x
